The source of these data is PubChem BioAssay AID504834 (National Center for Advancing Translational Sciences (NCATS), 2011).

Structures are written as SMILES. Values joined by “and” are separate entries in the source; they are usually repeats but may differ in a detail not shown here. Identical values can stand only once. In all, about 320,000 compounds went through this assay and about 22,000 (6.9%) were called active. Not shown: some 27% with an inconclusive outcome. This is one part of a sample in which actives are shown more often than they occur. Unmarked numbers belong to inactive results. Calls come from the whole dose curve; as a rule, active = well fitted inhibition curve with a large enough effect; inconclusive = small, poorly fitted or top-dose-only effect, or another doubt; inactive = no such curve, though single readings can be large or run the other way.
% is set by controls: 0 for no effect and ±100 for the full control effect; potency is the fitted concentration of half-maximal effect.

This assay is described as follows: Primary qHTS for delayed death inhibitors of the malarial parasite plastid, 96 hour incubation. As to conditions: P. falciparum luciferase reporter growth; series mostly up to 28.7 µM; activity change, negative = inhibition: at the top concentration. The text has this: The goal of this screen is to discover new antimalarial compounds that act by inhibiting the development of the apicoplast in the malarial parasite Plasmodium falciparum. The biochemical processes that make this organelle essential for erythrocytic stage parasites are not well understood. However, antibiotics such as azithromycin and tetracycline, which target the apicoplast translational machinery, have a potent antimalarial effect.
We have developed a cell-based assay that measures parasite growth based on the expression of an integrated copy of a firefly luciferase reporter. To detect small molecules that cause this "delayed death" phenotype, erythrocytes infected with the luciferase-expressing parasites were incubated with compounds for either one or two generations, corresponding to 48 and 96 hours, respectively. Compounds that inhibit parasite growth in the second generation, but not the first, should be enriched in antimalarials that target the apicoplast. Growth inhibition is detected by a decrease in luciferase activity.
Assay Provider: David Fidock and Eric Ekland, Columbia University
Keywords: NIH Roadmap, MLPCN, MLI, MLSMR, qHTS, NCGC, qHTS, malaria, luciferase, viability
Four microliters of infected erythrocytes (2% hematocrit, 0.05% parasitemia final concentration) in culture medium were dispensed and the plates incubated for 96 hours at 37 C in 5% CO2. Two microliters of luciferase detection reagent was added and luminescence was detected by a ViewLux (PerkinElmer) reader.
On the technique in general: qHTS replaces the single test concentration by a dilution series.
For `O=C(CN(C(=O)c1nsc(Cl)c1Cl)c1cccc(F)c1)NC1CCCC1`, the “activity change, negative = inhibition” value was -1.32%. Take `CCc1noc(C)c1C(=O)Nc1nc2ccc(OC)cc2s1`: the “activity change, negative = inhibition” value is 55.7%.

On to `COc1ccccc1CNC(=O)COC(=O)CNS(=O)(=O)c1ccc(NC(C)=O)cc1`, for which the “activity change, negative = inhibition” value was -14.5%. On to `Cc1cc(C)c(S(=O)(=O)c2ccc(F)cc2C)c(=O)[nH]1`, for which the “activity change, negative = inhibition” value is -2.87%. Still for that read-out and setting: under `CCOC(=O)c1c(NC(=O)CSc2nnc(Cc3csc(N)n3)n2C)sc(C)c1C` stands 18.3%. `Cc1ccc(C(=O)CSc2ccccc2C(=O)O)cc1`: the “activity change, negative = inhibition” value was 188%. With `COc1ccc(C2=NN(C(=O)c3ccccc3C(=O)O)C(c3ccccc3O)C2)cc1` (centres undefined), the “activity change, negative = inhibition” value was 64.5%.

As to `COc1cccc(Nc2nnc(SCC(=O)N3CC(C)OC(C)C3)s2)c1` (centres undefined), the “activity change, negative = inhibition” value was 34.9%. Same read-out and setting: under `CC1=C(C(=O)Nc2ccccc2)SCCO1` stands 17.1%. As to `CCCC(C(=O)NCc1ccco1)N(C(=O)CNS(=O)(=O)c1ccccc1)C1CCCC1` (centres undefined), the Potency is 10.4 µM (active). Consider `Cc1cc(NC(=O)COc2ccccc2C#N)no1`, for which the “activity change, negative = inhibition” value was 134%. The same measure, in the same setting: under `COc1ccc(N(C)S(=O)(=O)c2cccc3nsnc23)cc1` stands 24.7%. Same read-out and setting: as for `Cc1ccc(C(=O)N/C(=C/c2ccc(-c3cccc([N+](=O)[O-])c3)o2)C(=O)NCCCN(C)C)cc1`, the figure is 28.7%; as for `O=S(=O)(Cc1noc(-c2ccc(OC(F)(F)F)cc2)n1)c1ccc(F)cc1`, -0.67%.

`COc1ccc(NC(=O)c2cccc(Cl)c2)c[n+]1[O-]`: the “activity change, negative = inhibition” value was 43.4%.

In the case of `Cc1sc(NC(=O)c2ccc3ncsc3c2)c(C(N)=O)c1C`, the “activity change, negative = inhibition” value is 202%. Take `O=C1C2C3C=CC(C4CC34)C2C(=O)N1/N=C/c1ccc(-c2ccccc2[N+](=O)[O-])o1` (centres undefined): the Potency is 13.1 µM (active). `COc1ccc(CCNS(=O)(=O)c2cc3c(cc2C)NC(=O)CO3)cc1OC`: the “activity change, negative = inhibition” value was 109%.

`O=C(CSc1cccc[n+]1[O-])NCCCc1ccccc1`: the “activity change, negative = inhibition” value was 23.3%. In the case of `O=C(NCCSc1ncc(-c2ccccc2)[nH]1)c1ccco1`, the “activity change, negative = inhibition” value is 15%.

In the case of `CCOC(=O)N1CCC(N2Cc3cccc(C(=O)Nc4c(C)cccc4CC)c3C2=O)CC1`, the “activity change, negative = inhibition” value was 2.75%.

On to `Cc1cc(C)c2nc(N(CCN(C)C)C(=O)/C=C/c3cccs3)sc2c1`, for which the Potency was 6.57 µM (active). `CCc1ccc(NC(=O)Cn2nnc(C(=O)NCc3ccc4c(c3)OCO4)c2N)cc1`: the “activity change, negative = inhibition” value was 20.3%. For `COCc1cc(C)n(CC(=O)NCC2CCCO2)c(=O)c1C#N` (centres undefined), the “activity change, negative = inhibition” value is -2.85%. Turning to `Cc1cc([N+](=O)[O-])ccc1NC1CCCC1`, the “activity change, negative = inhibition” value was 33.7%. On the same count and under the same terms, as for `CC1CCN(C(=O)Cn2nnnc2CN2CCOCC2)CC1`, the figure is 7.62%. Take `CCOc1ccc(S(=O)(=O)N2CCCCC2)cc1NC(=O)CN1CCCC1c1cccs1` (centres undefined): the Potency is 4.65 µM (active). As for `O=C1N=C(N2CCc3ccccc3C2)S/C1=C\c1ccc(O)cc1`, the Potency is 11.7 µM (active). Consider `CCN(CC)CCCN=Cc1c(O)n(-c2ccc(C)cc2)c(=O)c2ccccc12`, for which the “activity change, negative = inhibition” value is 13.8%. On to `Cc1ccc(S(=O)(=O)N2CCCCC2)cc1C(=O)N1CCN(CCO)CC1`, for which the “activity change, negative = inhibition” value was 30.1%. For `CCCC(=O)Nc1nnc(-c2ccccc2)o1`, the “activity change, negative = inhibition” value was 3.75%. In the case of `Cc1cc(C(=O)NCCc2ccc(Cl)cc2)c(C)o1`, the “activity change, negative = inhibition” value was 51.2%. Take `CC(NS(=O)(=O)c1ccc(Br)cc1)C(=O)NCC1CCCO1` (centres undefined): the “activity change, negative = inhibition” value is -1.33%. In the case of `Cc1ccc2[nH]c(C)c(CCNC(=O)NC3CCCCC3)c2c1`, the Potency is 1.47 µM (active).

For `CCCCN(CCCC)CCC(O)c1cc2c(Cl)cc(Cl)cc2c2cc(C(F)(F)F)ccc12` (centres undefined), the Potency is 2.6 nM (active) and 2.9 nM (active). Regarding `Cn1c(NC(=O)c2ccccc2)nc2ccccc21`, the “activity change, negative = inhibition” value is -49.6%. As for `Cc1snc(SCc2c(F)cccc2Cl)c1C#N`, the “activity change, negative = inhibition” value was 7.68%. As for `COc1ccc2[nH]c3c(=O)n(Cc4ccco4)cnc3c2c1`, the activity change, negative = inhibition was 6.11% [at 5.75 µM].

With `COc1ccc(C2Nc3ccccc3C(=O)N2Cc2ccccc2)cc1Cn1nnc2ccccc21` (centres undefined), the Potency was 3.29 µM (active). Take `Cc1nnc2n1N=C(c1ccccc1)CS2`: the “activity change, negative = inhibition” value is 22%. The same measure, in the same setting: under `CCCCn1c(N)c(N(CCC(C)C)C(=O)COC(=O)c2cccnc2OCC)c(=O)[nH]c1=O` stands 52.6%.

With `O=C(NCCC1=CCCCC1)c1ccc(-n2cncn2)cc1`, the “activity change, negative = inhibition” value was 191%.

In the case of `O=C(Nc1ccc(N2CCCC2=O)cc1)c1cncc(Br)c1`, the “activity change, negative = inhibition” value is 1.63%. `O=S(=O)(c1ccc(Br)cc1)N1CCC(c2nc3ccccc3[nH]2)CC1`: the “activity change, negative = inhibition” value is 36.7%. For `Cc1nc2ccccc2nc1N/N=C/c1ccc(O)cc1O`, the Potency was 2.94 µM (active).

With `CC(c1ccccn1)N(C)C(=O)c1ccc2nc(Cc3cccc(Cl)c3)oc2c1` (centres undefined), the “activity change, negative = inhibition” value is -1.98%. In the case of `O=S(=O)(NCCc1ccc(Cl)cc1)c1cccs1`, the “activity change, negative = inhibition” value was 30.8%. For `CN(C1CCS(=O)(=O)C1)S(=O)(=O)c1ccc2ccccc2c1` (centres undefined), the “activity change, negative = inhibition” value is 17.6%. As to `CCOC(=O)Cc1csc(NC(=O)CSc2nnc(-c3cccnc3)n2Cc2ccco2)n1`, the “activity change, negative = inhibition” value was 4.98%.

For `CCOC(=O)c1sc2nc(C)[nH]c(=O)c2c1C`, the “activity change, negative = inhibition” value was -1.31%.

Take `COc1cccc2c(N/N=C/c3ccco3)cc(C)nc12`: the “activity change, negative = inhibition” value was 27.3%. Regarding `N#C/C(=C\c1cccnc1)C(=O)Nc1ccc(SC(F)F)cc1`, the “activity change, negative = inhibition” value is 0.243%. As to `Cc1ccc(CNS(=O)(=O)c2ccc3c(c2)N(C)CCO3)cc1`, the “activity change, negative = inhibition” value is -0.724%. Regarding `COCCN(C(=O)COC(=O)Cc1cccc(OC)c1)c1c(N)n(Cc2ccccc2)c(=O)[nH]c1=O`, the “activity change, negative = inhibition” value was 0.297%. In the case of `COC(=O)c1cn(-c2ccccc2)nc1-c1cccnc1`, the Potency is 7.38 µM (active). As to `O=C(O)c1cc([N+](=O)[O-])c(Nc2cccc3ccccc23)c([N+](=O)[O-])c1`, the Potency was 3.29 µM (active). For `O=C(NCc1ccncc1)C(=O)NCc1ccco1`, the “activity change, negative = inhibition” value was 10.7%. As to `CCCCNC(=O)CCn1nc(-c2ccc(Cl)cc2)ccc1=O`, the “activity change, negative = inhibition” value is -4.67%. Take `CSC1=N/C(=C\C=C\c2cccs2)C(=O)S1`: the Potency is 5.22 µM (active). Consider `COc1ccc(C2CC(c3cccs3)=NN2c2ccccc2)cc1` (centres undefined), for which the “activity change, negative = inhibition” value is 21.7%.

For the molecule `CCOc1ccccc1NC(=O)CCc1nnc2ccc(NCc3ccco3)nn12`, the Potency was 8.28 µM (active). As to `CCOc1ccc(S(=O)(=O)N2CCC(C(=O)OCc3ccc(OC)cc3)CC2)cc1`, the “activity change, negative = inhibition” value was -38.3%. Take `O=C(CN1CCN(S(=O)(=O)/C=C/c2ccccc2)CC1)Nc1ccc(N2CCOCC2)cc1`: the “activity change, negative = inhibition” value was -2.43%. As to `COc1ccc(C(=O)NCCNc2ccc([N+](=O)[O-])cn2)cc1`, the “activity change, negative = inhibition” value was -0.755%. On to `O=C(Nc1cc2c3c(c1)CC(=O)N3CCC2)c1ccccc1F`, for which the “activity change, negative = inhibition” value is -13%.

As for `Cc1cccc(OCC(=O)NCCCNC(=O)c2ccccn2)c1`, the “activity change, negative = inhibition” value is 30.2%. As to `CC1CCN(C2=NC(=O)/C(=C/c3cn[nH]c3-c3ccccc3)S2)CC1`, the Potency is 13.1 µM (active). In the case of `CCSc1nc(-c2ccc(OC)cc2)cc(-c2ccc(OC)cc2)c1C#N`, the Potency was 4.65 µM (active).

For `COC(=O)c1cccc(NC(=O)c2cccc(N3C(=O)CCC3=O)c2)c1`, the “activity change, negative = inhibition” value was 32.1%.
